Test results: the supplement of paper PMC12067926

Tests used:
Assay in all cases: relative growth (AUC of 72 h growth curve relative to DMSO control, dAUC) (ratio); higher = more growth (less inhibition), active = hit call of the paper
Settings in all cases: 20 µM;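 active = growth AUC significantly below the DMSO wells by Dunnett test; inactive = the rest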
[1] = system: Aeromonas 1 (Aeromonas sp. AE235)
Summary of the method: (§1)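 Each chemical was tested at 20 µM (1% DMSO) in 96-well plates seeded with a 1:100 dilution of cultures grown to carrying capacity in Luria–Bertani medium. These were isolates from Icelandic stream sediments and Silwood Park soil, as well as whole sediment communities. A plate reader took A600 readings hourly over 72 h, and three biological replicates were averaged. Relative growth (dAUC) is the spline-integrated area under the growth curve relative to the mean of the DMSO controls.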

[2] = system: Aeromonas 2 (Aeromonas sobria)
Summary of the method: as §1

[3] = system: Aeromonas 3 (Aeromonas popoffii)
Summary of the method: as §1

[4] = system: Argrobacterium 1 (Agrobacterium sp.)
Summary of the method: as §1

[5] = system: Arthrobacter 1 (Arthrobacter humicola)
Summary of the method: as §1

[6] = system: Arthrobacter 2 (Arthrobacter humicola)
Summary of the method: as §1

[7] = system: Arthrobacter 3 (Arthrobacter sp.)
Summary of the method: as §1

Community 10 = system: Community 10
Summary of the method: as §1

Community 4 = system: Community 4
Summary of the method: as §1

Community 6 = system: Community 6
Summary of the method: as §1

Community 7 = system: Community 7
Summary of the method: as §1

Community 8 = system: Community 8
Summary of the method: as §1

Community 9 = system: Community 9
Summary of the method: as §1

[8] = system: Flavobacterium 1 (Flavobacterium glaciei)
Summary of the method: as §1

[9] = system: Flavobacterium 2 (Flavobacterium succinicans)
Summary of the method: as §1

[10] = system: Hymenobacter 1 (Hymenobacter glaciei)
Summary of the method: as §1

[11] = system: Microbacterium 1 (Microbacterium arborescens)
Summary of the method: as §1

[12] = system: Neobacillus 1 (Neobacillus soli)
Summary of the method: as §1

[13] = system: Oryzobacter 1 (Oryzobacter terrae)
Summary of the method: as §1

[14] = system: Paenibacillus 1 (Paenibacillus castaneae)
Summary of the method: as §1

| Compound | relative growth [1] | relative growth [2] | relative growth [3] | relative growth [4] | relative growth [5] | relative growth [6] | relative growth [7] | relative growth (Community 10) | relative growth (Community 4) | relative growth (Community 6) | relative growth (Community 7) | relative growth (Community 8) | relative growth (Community 9) | relative growth [8] | relative growth [9] | relative growth [10] | relative growth [11] | relative growth [12] | relative growth [13] | relative growth [14] |
| --- | --- | --- | --- | --- | --- | --- | --- | --- | --- | --- | --- | --- | --- | --- | --- | --- | --- | --- | --- | --- |
| O=C1C2(Cl)C3(Cl)C4(Cl)C(Cl)(Cl)C5(Cl)C3(Cl)C1(Cl)C5(Cl)C24Cl (stereo not drawn) | 0.934 (inactive) | 0.817 (active) | 0.99 (inactive) | 1.03 (inactive) | 0.00606 (active) | 0.00565 (active) | 0.0264 (active) | 0.82 (inactive) | 0.858 (inactive) | 0.811 (inactive) | 1.14 (inactive) | 1.02 (inactive) | 0.875 (inactive) | 0.126 (active) | 0.847 (inactive) | 0.00946 (active) | 1.01 (inactive) | 0.911 (inactive) | 0.00589 (active) | 0.678 (active) |
| CCCCOC(=O)[C@H](C)Oc1ccc(Oc2ccc(C#N)cc2F)cc1 | 1.04 (inactive) | 1.07 (inactive) | 1.05 (inactive) | 1.11 (inactive) | 1.11 (inactive) | 0.875 (inactive) | 0.882 (inactive) | 0.88 (inactive) | 1.03 (inactive) | 1.03 (inactive) | 1.07 (inactive) | 0.995 (inactive) | 1.06 (inactive) | 1.13 (inactive) | 0.955 (inactive) | 1.03 (inactive) | 1.04 (inactive) | 1.03 (inactive) | 1.06 (inactive) | 1.1 (inactive) |
| CC(C)(C)C(O)(CCc1ccc(Cl)cc1)Cn1cncn1 (stereo not drawn) | 0.916 (inactive) | 0.917 (inactive) | 1.01 (inactive) | 0.949 (inactive) | 0.544 (active) | 0.232 (active) | 0.39 (active) | 0.835 (inactive) | 0.913 (inactive) | 0.878 (inactive) | 0.983 (inactive) | 0.995 (inactive) | 0.862 (inactive) | 0.671 (active) | 0.816 (inactive) | 1.04 (inactive) | 1 (inactive) | 0.945 (inactive) | 1.41 | 0.808 (inactive) |
| Cc1ccc(/N=C/N(C)/C=N/c2ccc(C)cc2C)c(C)c1 | 0.991 (inactive) | 0.995 (inactive) | 1 (inactive) | 0.984 (inactive) | 0.964 (inactive) | 0.821 (inactive) | 1.04 (inactive) | 0.922 (inactive) | 0.905 (inactive) | 0.969 (inactive) | 1.16 (inactive) | 1.05 (inactive) | 0.961 (inactive) | 1.02 (inactive) | 1 (inactive) | 1.04 (inactive) | 1.05 (inactive) | 0.964 (inactive) | 1.03 (inactive) | 0.969 (inactive) |
| CC(C)OC(=O)Nc1cccc(Cl)c1 | 0.932 (inactive) | 0.969 (inactive) | 1.05 (inactive) | 0.93 (inactive) | 0.95 (inactive) | 1 (inactive) | 0.964 (inactive) | 1.17 (inactive) | 1.11 (inactive) | 1.13 (inactive) | 1.07 (inactive) | 1.01 (inactive) | 1.09 (inactive) | 0.971 (inactive) | 1.03 (inactive) | 1.09 (inactive) | 1.04 (inactive) | 1.09 (inactive) | 0.999 (inactive) | 1.12 (inactive) |
| COc1cccc(C(=O)NN(C(=O)c2cc(C)cc(C)c2)C(C)(C)C)c1C | 0.951 (inactive) | 0.969 (inactive) | 0.979 (inactive) | 0.982 (inactive) | 0.98 (inactive) | 0.884 (inactive) | 1.02 (inactive) | 0.786 (inactive) | 0.822 (inactive) | 0.89 (inactive) | 1.12 (inactive) | 1.03 (inactive) | 0.893 (inactive) | 0.818 (inactive) | 0.92 (inactive) | 0.923 (inactive) | 0.977 (inactive) | 0.914 (inactive) | 1.06 (inactive) | 0.926 (inactive) |
| CCc1cnc(C2=NC(C)(C(C)C)C(=O)N2)c(C(=O)O)c1 (stereo not drawn) | 0.969 (inactive) | 0.981 (inactive) | 1 (inactive) | 0.95 (inactive) | 0.895 (inactive) | 0.959 (inactive) | 0.932 (inactive) | 1.1 (inactive) | 1.03 (inactive) | 1.04 (inactive) | 1.05 (inactive) | 1.03 (inactive) | 0.98 (inactive) | 0.988 (inactive) | 1.03 (inactive) | 1.09 (inactive) | 1.04 (inactive) | 1.01 (inactive) | 0.96 (inactive) | 1.02 (inactive) |
| CCCSP(=O)(OCC)Oc1ccc(Br)cc1Cl (stereo not drawn) | 1.02 (inactive) | 1.02 (inactive) | 0.994 (inactive) | 1.12 (inactive) | 0.894 (inactive) | 0.745 (inactive) | 0.973 (inactive) | – | 0.833 (inactive) | 0.83 (inactive) | 1.01 (inactive) | 0.96 (inactive) | 0.866 (inactive) | 1.01 (inactive) | 0.919 (inactive) | 0.98 (inactive) | 1.01 (inactive) | 0.965 (inactive) | 1.27 | 0.925 (inactive) |
| CNC(=O)Oc1cccc(/N=C/N(C)C)c1 | 1 (inactive) | 0.973 (inactive) | 0.975 (inactive) | 0.977 (inactive) | 0.93 (inactive) | 0.951 (inactive) | 1.1 (inactive) | 0.8 (inactive) | 0.984 (inactive) | 0.995 (inactive) | 1.15 (inactive) | 1.03 (inactive) | 1.07 (inactive) | 0.984 (inactive) | 0.99 (inactive) | 0.815 (inactive) | 1.02 (inactive) | 0.97 (inactive) | 1.05 (inactive) | 0.96 (inactive) |
| O=C(Nc1ccc(F)cc1F)c1cccnc1Oc1cccc(C(F)(F)F)c1 | 1.03 (inactive) | 0.98 (inactive) | 1.01 (inactive) | 1.02 (inactive) | 1.06 (inactive) | 1 (inactive) | 1.07 (inactive) | – | 1.08 (inactive) | 0.987 (inactive) | 1.04 (inactive) | 0.97 (inactive) | 1.11 (inactive) | 1.09 (inactive) | 1.03 (inactive) | 1.05 (inactive) | 0.997 (inactive) | 1.06 (inactive) | 1.03 (inactive) | 0.937 (inactive) |
| O=C(NCCc1ncc(C(F)(F)F)cc1Cl)c1ccccc1C(F)(F)F | 0.997 (inactive) | 0.977 (inactive) | 0.973 (inactive) | 1.13 (inactive) | 0.873 (inactive) | 0.931 (inactive) | 1.01 (inactive) | 0.806 (inactive) | 0.994 (inactive) | 0.939 (inactive) | 0.935 (inactive) | 0.961 (inactive) | 1.05 (inactive) | 0.987 (inactive) | 0.962 (inactive) | 0.995 (inactive) | 1.02 (inactive) | 0.981 (inactive) | 1.11 (inactive) | 0.935 (inactive) |
| COCC(=O)N(c1c(C)cccc1C)[C@H](C)C(=O)OC | 0.971 (inactive) | 1.01 (inactive) | 1.02 (inactive) | 1 (inactive) | 0.981 (inactive) | 1.03 (inactive) | 1.04 (inactive) | 0.999 (inactive) | 1.21 (inactive) | 1.08 (inactive) | 0.993 (inactive) | 1.06 (inactive) | 1.1 (inactive) | 1.05 (inactive) | 1.02 (inactive) | 1.08 (inactive) | 1.03 (inactive) | 1.01 (inactive) | 0.955 (inactive) | 1.05 (inactive) |
| CCNc1nc(Cl)nc(NC(C)C)n1 | 0.965 (inactive) | 0.972 (inactive) | 0.992 (inactive) | 1.01 (inactive) | 0.902 (inactive) | 1.03 (inactive) | 0.968 (inactive) | 1.04 (inactive) | 1.05 (inactive) | 1.01 (inactive) | 1.01 (inactive) | 1.01 (inactive) | 1 (inactive) | 1.05 (inactive) | 0.972 (inactive) | 1.06 (inactive) | 1.02 (inactive) | 1.03 (inactive) | 0.998 (inactive) | 1.01 (inactive) |
| CCCCc1c(C)nc(NCC)nc1OS(=O)(=O)N(C)C | 0.942 (inactive) | 0.942 (inactive) | 1.04 (inactive) | 1.03 (inactive) | 0.911 (inactive) | 0.863 (inactive) | 0.926 (inactive) | 0.816 (inactive) | 0.948 (inactive) | 0.944 (inactive) | 1.04 (inactive) | 1.05 (inactive) | 0.969 (inactive) | 0.978 (inactive) | 0.904 (inactive) | 1.06 (inactive) | 1.02 (inactive) | 0.963 (inactive) | 1.09 (inactive) | 0.906 (inactive) |
| N#CC(CCc1ccc(Cl)cc1)(Cn1cncn1)c1ccccc1 (stereo not drawn) | 0.938 (inactive) | 0.936 (inactive) | 1.01 (inactive) | 0.968 (inactive) | 0.81 (inactive) | 0.555 (active) | 0.666 (active) | 1.09 (inactive) | 0.946 (inactive) | 0.958 (inactive) | 0.96 (inactive) | 0.951 (inactive) | 0.939 (inactive) | 0.846 (inactive) | 0.856 (inactive) | 0.861 (inactive) | 0.909 (inactive) | 0.905 (inactive) | 1.02 (inactive) | 0.947 (inactive) |
| CCCCN(CCCC)SN(C)C(=O)Oc1cccc2c1OC(C)(C)C2 | 1.06 (inactive) | 1.03 (inactive) | 1.05 (inactive) | 1.07 (inactive) | 1.23 (inactive) | 0.838 (inactive) | 0.966 (inactive) | 0.824 (inactive) | 0.917 (inactive) | 0.92 (inactive) | 1.13 (inactive) | 1.01 (inactive) | 0.884 (inactive) | 0.925 (inactive) | 0.985 (inactive) | 1.13 (inactive) | 1.01 (inactive) | 0.952 (inactive) | 1.2 (inactive) | 1.12 (inactive) |
